# Test results from PubChem BioAssay.
# The source made the active and inactive calls.
# Legend:
# [1] = compound effects on lung adenocarcinoma cell viability – A549, calcein-AM fluorescence, 48 h, basal, profiling panel (AID 1162); conditions: higher = more signal
# [2] = compound effects on differentiated 3T3-L1 adipocyte viability – cell-based, 3T3-L1 adipocytes, calcein-AM fluorescence, 48 h, basal, profiling panel (AID 1163); conditions: 3T3-L1 adipocytes viability, higher = more signal
# [3] = compound effects on hepatocellular carcinoma cell viability – HepG2, calcein-AM fluorescence, 48 h, basal, profiling panel (AID 1164); conditions: higher = more signal
# [4] = compound effects on multiple myeloma cell viability – MM1S, calcein-AM fluorescence, 48 h, basal, profiling panel (AID 1165); conditions: higher = more signal
# [5] = calcein-AM signal in unstimulated myeloma cells – cell-based, calcein-AM fluorescence, 48 h, PK04 Diversity Set, profiling panel (AID 1166); conditions: RPMI8226 myeloma viability, higher = more signal;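 note: cells grown under basal conditions without added stimulus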
# [6] = JC-1 mitochondrial signal, unstimulated HepG2 cells – cell-based, JC-1 fluorescence, 24 h, 100 nL compound, profiling panel (AID 1167); conditions: HepG2 mitochondrial potential, higher = more signal
# [7] = JC-1 mitochondrial signal, unstimulated adipocytes – cell-based, JC-1 fluorescence, 3T3-L1 adipocytes, 24 h, 100 nL compound, profiling panel (AID 1168); conditions: JC-1 mitochondrial fluorescence, higher = more signal, called active from +8 up or from −8 down
# [8] = JC-1 mitochondrial signal, unstimulated myeloma cells – cell-based, JC-1 fluorescence, RPMI8226, 24 h, 100 nL compound, profiling panel (AID 1169); conditions: JC-1 mitochondrial potential fluorescence, higher = more signal
# [9] = JC-1 mitochondrial signal, unstimulated MM1S myeloma – cell-based, JC-1 fluorescence, 24 h, 100 nL compound, profiling panel (AID 1170); conditions: MM1S mitochondrial potential, higher = more signal
# [10] = resazurin metabolic signal in A549 cells – cell-based, resazurin fluorescence, 24 h, PK04 Diversity Set, profiling panel (AID 1171); conditions: A549 viability, higher = more signal, called active from +8 up or from −8 down
# Note: test concentration not given here.
SMILES,z-score [1],z-score [2],z-score [3],z-score [4],z-score [5],z-score [6],z-score [7],z-score [8],z-score [9],z-score [10]
COc1cc2c(cc1OC)CN(C(=O)[C@@H]1[C@H]3C(=O)O[C@H](c4ccccc4)[C@H](c4ccccc4)N3[C@H](c3ccc(O)cc3)[C@@]13C(=O)Nc1ccc(C#CCNC(N)=O)cc13)CC2,0.434,0.0878,-0.659,0.454,-0.375,-1.55,-0.628 (inactive),-0.0414,-0.375,0.795 (inactive)
CCOC(=O)C[C@H]1[C@H](OC(=O)c2cc3ccccc3oc2=O)[C@@H](NC(=O)c2ccc3ccccc3n2)c2cc(OCCCO)ccc2N1C(=O)c1ccc2ccccc2n1,0.513,1.27,0.717,-0.255,-0.719,0.082,-0.33 (inactive),-0.115,1.17,-0.82 (inactive)
CC1CC/C=C\[C@H]2OC34C=CCN(Cc5ccccc5)C(=O)[C@H]3N(CCO)C(=O)[C@@H]4C2C(=O)O1 (stereo not given in full),-0.106,1.1,0.337,1.47,-0.105,0.0673,0.488 (inactive),-0.657,2.1,-0.783 (inactive)
CCCCC(CC)C(O)C1C=CC2C(=O)NC(=O)C2N1Nc1ccccn1 (stereo not given),0.373,-0.131,1.12,-0.11,0.581,0.0822,-0.506 (inactive),0.713,-0.792,-0.858 (inactive)
COC(=O)[C@@]1(Cc2ccc(F)cc2)[C@H]2c3cc(C(=O)N(C)C)n(CCSCCO)c3C[C@H]2CN1C(=O)c1ccccc1,-0.716,-0.352,0.665,-0.684,-1.08,-0.572,-0.682 (inactive),-0.0796,0.172,-0.0793 (inactive)
COc1cc(C(O)C2C=CC3C(=O)N(C)C(=O)C3N2NC(=O)OC(C)(C)C)cc(OC)c1OC (stereo not given),-1.58,-0.785,-0.884,-2.19,-0.907,-1.66,-0.321 (inactive),-0.872,0.415,-0.679 (inactive)
COc1ccc(C#Cc2ccc3c(c2)[C@]2(C(=O)N3)[C@H](c3ccc(OCCO)cc3)N3[C@H](c4ccccc4)[C@H](c4ccccc4)OC(=O)[C@H]3[C@@H]2C(=O)N2CCN(c3ncccn3)CC2)cc1,-0.446,1.15,-0.646,0.496,-0.106,-0.851,4.27 (inactive),-0.507,-0.816,1.32 (inactive)
COc1ccc(C(=O)Nc2ccc(CN3C(=O)[C@@]4(O[C@@H](CC(=O)N5Cc6ccccc6C[C@H]5CO)[C@H]([Si](C)(C)c5ccc(OC)cc5)[C@H]4C)c4ccccc43)cc2)cc1,-0.0018,0.844,-0.856,-1.84,-0.881,0.489,0.749 (inactive),-0.957,-1.05,0.143 (inactive)
COC(=O)[C@]1(Cc2ccccc2CN=[N+]=[N-])N=C(c2ccc(OCCCO)cc2)O[C@@H]1c1ccccc1,-3.05,0.371,-4.37,-3.58,-3.96,-1.05,0.199 (inactive),-1.05,-2.7,-2.91 (inactive)
C[C@H]1NC(=O)C([C@@H](C)OCc2ccccc2)NC(=O)[C@@]23C(=O)N[C@@H](Cc4ccccc4)C2[C@H](C)[C@@]2(C)O[C@H]2C3/C=C/CC/C=C/CNC1=O (stereo not given in full),0.33,0.221,0.456,-0.728,-1.2,2.67,0.434 (inactive),0.452,1.84,-0.757 (inactive)
COC(=O)C(CC#Cc1ccc2c(c1)[C@]1(C(=O)N2)[C@H](c2ccc(O)cc2)N2[C@H](c3ccccc3)[C@H](c3ccccc3)OC(=O)[C@H]2[C@@H]1C(N)=O)C(=O)OC,1.43,-0.0866,0.188,0.244,0.728,1.44,0.673 (inactive),-0.846,-0.0448,1.42 (inactive)
NC(=O)NCC#Cc1ccc2c(c1)[C@]1(C(=O)N2)[C@H](c2ccc(O)cc2)N2[C@H](c3ccccc3)[C@H](c3ccccc3)OC(=O)[C@H]2[C@@H]1C(=O)NC[C@H](O)c1ccccc1,0.544,0.192,-0.0875,-0.106,0.0231,0.163,-0.0491 (inactive),-0.888,0.481,0.716 (inactive)
COC(=O)c1ccc(OC)c(/C=C\CC(CCc2ccccc2)OC(=O)c2ccncc2)c1 (stereo not given),-0.568,0.115,-0.457,-2.19,-2.2,-1.28,-1.32 (inactive),-0.745,0.256,2.06 (inactive)
CC(C)C(CO)N1C(=O)[C@@H]2[C@H]3C(=O)OCC=C[C@H]3OC23C=CCN(Cn2nnc4ccccc42)C(=O)[C@@H]13 (stereo not given in full),-0.746,-0.191,-0.751,0.48,-0.653,-0.578,-0.373 (inactive),0.432,0.281,-0.274 (inactive)
CN(C)C(=O)[C@@]1(CCC(=O)OC(C)(C)C)N=C(c2ccc(OCCCO)cc2)O[C@H]1c1ccccc1N=[N+]=[N-],0.186,0.727,-0.34,-0.956,0.0691,1.45,-0.371 (inactive),-0.432,-0.0283,0.966 (inactive)
[N-]=[N+]=NCc1ccccc1C[C@@]1(C(=O)NCCN2CCOCC2)N=C(c2ccc(OCCCO)cc2)O[C@@H]1c1ccccc1CN=[N+]=[N-],-0.628,0.671,-0.399,-2.59,-2.77,0.787,0.0123 (inactive),-1.06,-0.797,-1.13 (inactive)
CCCCCCCCCCC(O)C1C=CC2C(=O)NC(=O)C2N1Nc1ccccn1 (stereo not given),-3.22,-0.964,-4.08,-3.81,-4.13,-3.82,-0.46 (inactive),-0.944,-0.657,-1.5 (inactive)
CN(C)CCCN1C(=O)[C@@]2(Cc3ccccc31)c1ccccc1C(=O)N(Cc1ccccc1)[C@H]2c1ccc(CO)cc1,0.483,1.16,0.128,0.38,-2.79,0.343,-0.407 (inactive),-0.484,-1.28,0.726 (inactive)
CN(C)CCCC[C@@H]1NC(=O)[C@H]2C[C@@H](C(=O)NCCCCCCNC(=O)CS)[C@@H](c3ccc(O)cc3)N2C1=O,-0.877,0.0215,-1.35,-0.245,-1.02,-1.45,-0.715 (inactive),0.683,0.441,-0.415 (inactive)
CC(C)c1ccc(NN2C(C(O)c3cccs3)C=CC3C(=O)N(c4ccccc4)C(=O)C32)cc1 (stereo not given),-0.869,-0.986,-0.245,-0.639,-0.476,-2.91,-1.73 (inactive),0.183,0.491,-0.28 (inactive)
Cc1ccc(C(C)CC(O)C2C=CC3C(=O)N(Cc4ccccc4)C(=O)C3N2n2cnnc2)o1 (stereo not given),-0.732,-0.126,-0.705,-0.427,-1.63,-0.254,-1.24 (inactive),-0.168,1.24,-1.34 (inactive)
Cc1ccc(F)cc1S(=O)(=O)N[C@@H]1CCN(C(=O)c2ccc(OC(C)C)cc2)C1,0.0926,-1.39,-0.471,0.0842,-0.705,-0.14,-0.0993 (inactive),-0.276,-0.497,-0.216 (inactive)
C[N+](C)(C)CCCC[C@@H]1NC(=O)[C@@H]2C[C@H](C(=O)NCCCCCNC(=O)CS)[C@H](c3cccc(OCCO)c3)N2C1=O,0.884,-0.0052,0.289,-0.0724,-1.31,1.8,-0.364 (inactive),0.245,-0.243,0.764 (inactive)
CC(C)CN1C(=O)[C@@]2(Cc3ccccc31)c1ccccc1C(=O)N(Cc1ccccc1)[C@H]2c1ccc(CO)cc1,-0.225,-0.0208,-0.134,-0.688,-0.152,-0.529,-0.224 (inactive),0.0482,1.07,-0.252 (inactive)
COc1cc2c(cc1OC)CN(C(=O)[C@@H]1[C@H]3C(=O)O[C@H](c4ccccc4)[C@H](c4ccccc4)N3[C@H](c3ccc(OCCO)cc3)[C@@]13C(=O)Nc1ccc(C#CCCO)cc13)CC2,-0.433,1.06,-0.857,-0.369,-0.987,-1.56,1 (inactive),-0.862,-1.04,0.519 (inactive)
O=C1NC(=O)C2C1C=CC(C(O)c1ccc(-c3ccccc3)s1)N2Nc1ccccn1 (stereo not given),-0.275,-0.456,-0.538,-0.0747,-0.642,-1.85,-0.544 (inactive),-0.115,-0.371,-0.842 (inactive)
O=C1NC(=O)C2C1C=CC(C(O)c1ccc3c(c1)OCO3)N2Nc1ccc(Cl)cc1Cl (stereo not given),-0.713,-0.638,-1.22,-2.41,-1.99,-2.87,-0.748 (inactive),-0.103,-0.339,-0.233 (inactive)
CCCC=C(CCC)[C@@H](NS(=O)(=O)CC)c1ccccc1,-2.33,-0.924,-1.71,-2.83,-3.64,-2.68,-0.517 (inactive),-0.889,-0.177,0.677 (inactive)
